PubChem BioAssay (NCATS)
Records with an inconclusive call do not appear. A call without a number means that no potency is given here. Unmarked numbers belong to inactive results. Calls of active or inactive are those of the source. The call rests on the fitted dose curve; in most records, active means well fitted curve in the direction sought with a large enough effect; inconclusive means small, poorly fitted or top-dose-only effect, or another doubt; inactive means no such curve, though single readings can be large; an effect the other way counts as inactive or inconclusive.

Key:
[1] = test system: JEG-3; test: Primary qHTS to identify gynecologic anti-cancer compounds using libraries of approved drugs and bioactive compounds (AID 1345084); conditions: Gynecologic cancer cell panel viability, ATPlite luminescence, 48 h; series mostly up to 57.5 µM; further: nearly all actives have a fitted effect of over 55% in size
How it was run: (§1)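 In this quantitative HTS, cell killing is estimated from loss of ATP-dependent luciferase light. Cells see five compound concentrations over a 48 h exposure.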

[2] = test system: OV90; test: as above; conditions: Gynecologic cancer cell panel viability, ATPlite luminescence, 48 h; series mostly up to 57.5 µM
How it was run: as §1

[3] = test system: PA-1; test: as above; conditions: Gynecologic cancer cell panel viability, ATPlite luminescence, 48 h; series mostly up to 57.5 µM
How it was run: as §1

[4] = test system: SKOV3; test: as above; conditions: Gynecologic cancer cell panel viability, ATPlite luminescence, 48 h; series mostly up to 57.5 µM
How it was run: as §1

[5] = test system: Tov-21-G; test: as above; conditions: Gynecologic cancer cell panel viability, ATPlite luminescence, 48 h; series mostly up to 57.5 µM
How it was run: as §1

[6] = test system: Tov112D; test: as above; conditions: Gynecologic cancer cell panel viability, ATPlite luminescence, 48 h; series mostly up to 57.5 µM
How it was run: as §1

[7] = Drug repurposing screens with cells derived from glioblastoma tumor samples (AID 1345199); conditions: GBM patient neurospheres viability, ATP luminescence, 48 h; further: nearly all actives have a fitted effect of over 40% in size
How it was run: (§2)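 Four patient lines of CD133+ GBM neurospheres were screened at several concentrations; hits were retested in those lines plus three slower-growing GBM lines, using 48-hour treatment and ATP-based viability.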

[8] = test system: astro; test: as above; conditions: viability, ATP luminescence, 48 h; series mostly up to 45.9 µM
How it was run: as §2

[9] = at 20 µM (top of the series), tumour line C
[10] = at 21.2 µM (top of the series), tumour line B
[11] = at 21.2 µM (top of the series), tumour line D
[12] = at 21.3 µM (top of the series), tumour line A
[13] = at 45.9 µM (top of the series), tumour line B
[14] = at 45.9 µM (top of the series), tumour line D
[15] = at 46.1 µM (top of the series), tumour line C
[16] = at 46 µM (top of the series), tumour line A
Potency means the concentration at half of the fitted maximal effect.

NS(=O)(=O)c1cc(Cl)c(Cl)c(S(N)(=O)=O)c1
Potency [1]: inactive
Potency [2]: inactive
Potency [3]: inactive
Potency [4]: inactive
Potency [5]: inactive
Potency [6]: inactive
activity, negative = cell killing [7, 9]: 4.89%
activity, negative = cell killing [7, 10]: -0.766%
activity, negative = cell killing [7, 11]: 5.15%
activity, negative = cell killing [7, 12]: -15%
Potency [8]: inactive

Cc1nc(C(=O)NCC(=O)O)c(O)c2ccc(Oc3ccccc3)cc12
Potency [1]: inactive
Potency [2]: inactive
Potency [3]: inactive
Potency [5]: inactive
Potency [6]: inactive

CCN1CCN(c2ccc(Nc3cc(N(C)C(=O)Nc4c(Cl)c(OC)cc(OC)c4Cl)ncn3)cc2)CC1
Potency [1]: inactive
Potency [2]: inactive
Potency [3]: inactive
Potency [6]: inactive

CCCCC(F)(F)[C@@]1(O)CC[C@H]2[C@H](CC(=O)[C@@H]2CCCCCCC(=O)O)O1
Potency [1]: inactive
Potency [2]: inactive
Potency [3]: inactive
Potency [4]: inactive
Potency [5]: inactive
Potency [6]: inactive
activity, negative = cell killing [7, 13]: -4.88%
activity, negative = cell killing [7, 14]: -10.8%
activity, negative = cell killing [7, 15]: 12%
Potency [8]: inactive

CS(=O)(=O)c1ccc(C2=C(c3ccccc3)C(=O)OC2)cc1
Potency [1]: inactive
Potency [2]: inactive
Potency [3]: inactive
Potency [5]: inactive
Potency [6]: inactive
activity, negative = cell killing [7, 13]: -11.3%
activity, negative = cell killing [7, 15]: -14.3%
Potency [8]: inactive

CC1=C(C(=O)Nc2cc3cn[nH]c3cc2F)C(c2ccc(C(F)(F)F)cc2)CC(=O)N1 (centres undefined)
Potency [1]: inactive
Potency [2]: inactive
Potency [3]: inactive
Potency [4]: inactive
Potency [5]: inactive
Potency [6]: inactive

Cc1csc(-c2nnc(Nc3ccc(Oc4ncccc4-c4ccnc(N)n4)cc3)c3ccccc23)c1
Potency [1]: inactive
Potency [2]: inactive
Potency [3]: inactive
Potency [5]: inactive

COc1ccnc(CS(=O)c2nc3ccc(OC(F)F)cc3[nH]2)c1OC (centres undefined)
activity, negative = cell killing [7, 15]: -15.1%

O=C(Nc1cccc2c(=O)cc(-c3nn[nH]n3)oc12)c1ccc(OCCCCc2ccccc2)cc1
activity, negative = cell killing [7, 15]: 16%

O=C(CCCN1CCN(c2ccc(F)cc2)CC1)NC1c2ccccc2CSc2ccccc21 (centres undefined)
Potency ([7]; tumour line A): 3.98 µM (active)

CN1CCN2c3ncccc3Cc3ccccc3C2C1 (centres undefined)
activity, negative = cell killing [7, 13]: -0.787%
activity, negative = cell killing [7, 14]: -14.6%
activity, negative = cell killing [7, 15]: 14.4%
Potency [8]: inactive

COc1ccc(Cn2ccc3ccc(C(=O)NO)cc32)cc1
Potency [2]: inactive
Potency [6]: inactive

Cc1cccc2c1CC[C@H](CN1CCC(c3c(Cl)cccc3Cl)CC1)C[C@@H]2O
Potency [2]: inactive
Potency [3]: 11.2 µM (active)
Potency [5]: inactive
Potency [6]: inactive

CCC[C@H](N[C@@H](C)C(=O)N1[C@@H]2CCCC[C@H]2C[C@H]1C(=O)O)C(=O)OCC
activity, negative = cell killing [7, 13]: -14%
activity, negative = cell killing [7, 14]: -19.1%
activity, negative = cell killing [7, 16]: -33%
activity, negative = cell killing [7, 15]: -16.9%
Potency [8]: inactive

CNC(=O)c1cc(Oc2ccc(NC(=O)Nc3ccc(Cl)c(C(F)(F)F)c3)c(F)c2)ccn1
Potency [3]: inactive
Potency [4]: inactive
Potency [5]: inactive
Potency [6]: inactive

Nc1ncnc2c1c(-c1cccc(OCc3ccccc3)c1)cn2C1CC(CN2CCC2)C1 (centres undefined)
Potency [2]: 22.4 µM (active)
Potency [3]: 14.1 µM (active)
Potency [5]: 35.5 µM (active)

CC1(C)CC(=O)c2c(C(F)(F)F)nn(-c3ccc(C(N)=O)c(NC4CCC(O)CC4)c3)c2C1 (centres undefined)
Potency [2]: 0.316 µM (active)
Potency [3]: 0.447 µM (active)
Potency [4]: 0.398 µM (active)
Potency [5]: 0.355 µM (active)

CC1(COc2ccc3c(c2)ncn3-c2ccc3cccc(N4CCC(N)CC4)c3n2)COC1
Potency [3]: 8.91 µM (active)

NC1(C(=O)N[C@@H](CCO)c2ccc(Cl)cc2)CCN(c2ncnc3[nH]ccc23)CC1
Potency [2]: inactive
Potency [5]: 0.794 µM (active)
Potency [6]: inactive

CC[C@H]1OC(=O)[C@H](C)[C@@H](O[C@H]2C[C@@](C)(OC)[C@@H](O)[C@H](C)O2)[C@H](C)[C@@H](O[C@@H]2O[C@H](C)C[C@H](N(C)C)[C@H]2O)[C@](C)(O)C[C@H](C)C(=NOCOCCOC)[C@H](C)[C@@H](O)[C@]1(C)O
activity, negative = cell killing [7, 13]: -8.15%
activity, negative = cell killing [7, 14]: 4.24%
activity, negative = cell killing [7, 15]: -6.06%
Potency [8]: inactive

Clc1ccc(COC(Cn2ccnc2)c2ccc(Cl)cc2Cl)c(Cl)c1 (centres undefined)
activity, negative = cell killing [7, 9]: -15.2%
Potency ([7]; tumour line A): 5.62 µM (active)
Potency ([7]; tumour line D): 14.1 µM (active)
Potency [8]: inactive

CN1CC(=O)N2C(Cc3c([nH]c4ccccc34)[C@H]2c2ccc3c(c2)OCO3)C1=O (some centres undefined)
activity, negative = cell killing [7, 13]: -5.44%
activity, negative = cell killing [7, 14]: -11.4%
activity, negative = cell killing [7, 15]: -21.6%
Potency ([7]; tumour line A): 11.2 µM (active)
Potency [8]: inactive

COc1cc2c(cc1OC)CC(=O)N(CCCN(C)C[C@H]1Cc3cc(OC)c(OC)cc31)CC2
activity, negative = cell killing [7, 13]: -14.4%
activity, negative = cell killing [7, 14]: -19.2%
activity, negative = cell killing [7, 15]: -34%
Potency ([7]; tumour line A): 11.2 µM (active)
Potency [8]: inactive

NCC1CCC(C(=O)O)CC1 (centres undefined)
activity, negative = cell killing [7, 9]: 25.1%
activity, negative = cell killing [7, 10]: -5.15%
activity, negative = cell killing [7, 11]: -6.32%
activity, negative = cell killing [7, 12]: -17.9%
Potency [8]: inactive

N#CC(c1ccc(Cl)cc1)c1c(Cl)cc(-n2ncc(=O)[nH]c2=O)cc1Cl (centres undefined)
activity, negative = cell killing [7, 13]: -18.3%
Potency ([7]; tumour line C): 16.4 µM (active)

COc1ccc(-c2cc3nccn3c(Nc3ncccc3C(N)=O)n2)cc1OC
Potency [2]: inactive
Potency [3]: 3.55 µM (active)
Potency [6]: inactive

CN1CCC(COc2cnc(-c3cccc(Cn4nc(-c5cccc(C#N)c5)ccc4=O)c3)nc2)CC1
Potency [2]: inactive
Potency [3]: inactive
Potency [4]: inactive
Potency [5]: inactive
Potency [6]: inactive

Fc1ccc(C(c2ccc(F)cc2)N2CCN(CC=Cc3ccccc3)CC2)cc1
activity, negative = cell killing [7, 15]: -6.32%
Potency ([7]; tumour line A): 2.82 µM (active)
Potency ([7]; tumour line D): 11.2 µM (active)
Potency [8]: 35.5 µM (active)

CCC(=O)OCC(=O)[C@@]1(OC(=O)CC)[C@@H](C)C[C@@H]2[C@H]3CCC4=CC(=O)C=C[C@]4(C)[C@@]3(F)[C@@H](O)C[C@@]21C
activity, negative = cell killing [7, 13]: -4.93%
activity, negative = cell killing [7, 15]: 2.82%
Potency ([7]; tumour line A): 11.2 µM (active)
Potency [8]: inactive

CCCCCCCCCCCCCCCC(=O)O[C@H]1[C@@H](O)[C@@H](O)[C@@H]([C@H](NC(=O)[C@@H]2C[C@@H](CCC)CN2C)[C@H](C)Cl)O[C@@H]1SC
activity, negative = cell killing [7, 13]: -20%
activity, negative = cell killing [7, 14]: -15.1%
activity, negative = cell killing [7, 15]: 10.8%
Potency ([7]; tumour line A): 17.8 µM (active)

CNC1CCC(N(Cc2cccc(-c3ccncc3)c2)C(=O)c2sc3ccccc3c2Cl)CC1 (centres undefined)
Potency [4]: 25.1 µM (active)
Potency [5]: inactive
Potency [6]: inactive

Fc1ccc(CNc2ncnc3ccc(F)cc23)cc1
Potency [1]: inactive
Potency [5]: inactive
Potency [6]: inactive

COc1ccc(-c2ccc3ncc4c(c3c2)n(-c2ccc(N3CCNCC3)c(C(F)(F)F)c2)c(=O)n4C)cn1
Potency [2]: 31.6 µM (active)
Potency [3]: 0.316 µM (active)
Potency [5]: 35.5 µM (active)
Potency [6]: 15.8 µM (active)

CNc1nc(Nc2ccc(C(=O)N3CCOCC3)cc2OC)ncc1Cl
Potency [3]: inactive
Potency [4]: inactive
Potency [5]: inactive
Potency [6]: inactive

N#Cc1c(N(CC(=O)O)CC(=O)O)sc(C(=O)O)c1CC(=O)O
activity, negative = cell killing [7, 13]: -0.252%
activity, negative = cell killing [7, 14]: 0.729%
activity, negative = cell killing [7, 16]: -24.3%
activity, negative = cell killing [7, 15]: 4.23%
Potency [8]: inactive

O=C(O)c1nc(=O)[nH]c(=O)[nH]1
activity, negative = cell killing [7, 13]: 0.794%
activity, negative = cell killing [7, 14]: 6.49%
activity, negative = cell killing [7, 16]: -9.41%
activity, negative = cell killing [7, 15]: -6.32%
Potency [8]: inactive

CC(C)CN(C[C@@H](O)[C@H](Cc1ccccc1)NC(=O)O[C@H]1CO[C@H]2OCC[C@H]21)S(=O)(=O)c1ccc(N)cc1
activity, negative = cell killing [7, 13]: -11.9%
activity, negative = cell killing [7, 14]: -22.5%
activity, negative = cell killing [7, 15]: -17%
Potency ([7]; tumour line A): 17.8 µM (active)
Potency [8]: inactive

CC[C@H](C)C(=O)O[C@H]1C[C@H](O)C=C2C=C[C@H](C)[C@H](CC[C@@H](O)C[C@@H](O)CC(=O)O)[C@H]21
Potency [8]: inactive

Nc1[nH]nc2nnc(-c3c(-c4ccccc4)nn4ccccc34)cc12
Potency [2]: inactive
Potency [3]: inactive
Potency [4]: inactive
Potency [5]: inactive
Potency [6]: inactive

Cc1ccccc1C(=O)c1ccc(Nc2ccc(Br)cc2N)cc1Cl
Potency [2]: inactive
Potency [4]: inactive
Potency [5]: inactive
Potency [6]: inactive

CC(C)(CO)[C@@H](O)C(=O)NCCC(=O)O
activity, negative = cell killing [7, 13]: 1.18%
activity, negative = cell killing [7, 14]: -3.38%
activity, negative = cell killing [7, 15]: -2.72%
Potency [8]: inactive
